These results are taken from PubChem BioAssay.

Assay [1] is described as follows: antimalarial activity against Dd2 strain (AID 2302;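 active = growth inhibition above 50% at the single 2 µM test dose, taken to imply half-maximal potency below 2 µM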;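 also: 0% = DMSO untreated growth and 100% = chloroquine plus artemisinin killed control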). To be noted: P. falciparum Dd2 in RBCs, LDH growth readout, 72 h; at 2 µM; stronger effect = higher value.
Assay [2] in a line: human hepatoma cell viability loss – ATP luminescence, cytotoxicity control for P. falciparum antimalarial project, primary screen (AID 2303;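 active = inhibition above 50%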;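 also: 0% = DMSO wells and 100% = digitonin-killed cells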). To be noted: HepG2 viability, 24-48 h, at 10 µM, stronger effect = higher value.
Assay [3] addresses L-lactate dehydrogenase (Plasmodium falciparum (isolate CDC / Honduras)) (UniProt Q27743). The assay can be described thus: PfLDH activity inhibition – cell lysate, 3D7 strain, counter-screen for P. falciparum growth inhibition project (AID 2304).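 Also: 0% = vehicle and 100% = reference inhibitor.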 As to conditions: P. falciparum 3D7 crude extract, LDH APAD/NBT absorbance; at 2 µM; stronger effect = higher value. (In general: The purpose of a counterscreen is to sort out artefacts and off-target activity.)

A short description of assay [4]: inhibition of 3D7 malaria parasite growth – strain 3D7 (AID 2306).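 Also: 0% = DMSO wells and 100% = chloroquine plus artemisinin control wells.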 To be noted: P. falciparum 3D7 erythrocytic growth, LDH absorbance, 72 h; at 2 µM; stronger effect = higher value.
Assay [5] deals with Calcium-dependent protein kinase 1 (Plasmodium falciparum (isolate 3D7)) (UniProt P62344). The assay can be described thus: PfCDPK1 kinase inhibitors, biochemical, TCAMS library (AID 1159585; cut-off not given, nearly all actives have IC50 up to about 0.98 µM;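 also: inhibitors leave more ATP so luminescence rises with inhibition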). As to conditions: recombinant PfCDPK1, Kinase-Glo ATP depletion luminescence.
Assay [6] deals with Plasmodium falciparum protein kinase 6 (PK6, PF3D7_1337100) (UniProt Q8IDW1). The assay can be described thus: PfPK6 kinase inhibitors, biochemical, TCAMS library (AID 1159586). To be noted: recombinant PfPK6, Kinase-Glo ATP depletion luminescence.
For assay [7], the target named is Protein kinase 7 (PK7), Plasmodium falciparum 3D7 (PF3D7_0213400) (UniProt Q7YTF7). The assay can be described thus: inhibition of Plasmodium PK7 catalytic activity – biochemical, TCAMS antimalarial set, Kinase-Glo luminescence (AID 1159587). To be noted: recombinant PfPK7, Kinase-Glo ATP depletion luminescence. A general note: Kinase-Glo measures the ATP left after a reaction by luminescence.

Assay [8] addresses Calcium-dependent protein kinase 4 (Plasmodium falciparum (isolate 3D7)) (UniProt Q8IBS5). The assay can be described thus: PfCDPK4 kinase inhibitors, biochemical, TCAMS library (AID 1159588; cut-off not given, nearly all actives have IC50 up to about 0.91 µM). As to conditions: recombinant PfCDPK4, Kinase-Glo ATP depletion luminescence.

Structures are written as SMILES. Unmarked numbers belong to inactive results. For some of these results: Potency and affinity values are given separately. Active and inactive are the calls of the source. Unless noted, no rule for the calls is given here.

Sequence of L-lactate dehydrogenase (Plasmodium falciparum (isolate CDC / Honduras)) (Q27743 whole entry, looked up): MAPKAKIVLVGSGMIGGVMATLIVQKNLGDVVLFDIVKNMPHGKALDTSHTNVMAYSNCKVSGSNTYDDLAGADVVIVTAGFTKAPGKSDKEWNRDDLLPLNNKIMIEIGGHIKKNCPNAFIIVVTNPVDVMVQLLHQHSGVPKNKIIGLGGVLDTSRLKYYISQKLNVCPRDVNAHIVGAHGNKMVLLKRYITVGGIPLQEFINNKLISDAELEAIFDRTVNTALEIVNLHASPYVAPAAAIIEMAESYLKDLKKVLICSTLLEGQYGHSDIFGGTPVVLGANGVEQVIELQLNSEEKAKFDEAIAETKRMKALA
Sequence of Calcium-dependent protein kinase 4 (Plasmodium falciparum (isolate 3D7)) (Q8IBS5 whole entry, looked up): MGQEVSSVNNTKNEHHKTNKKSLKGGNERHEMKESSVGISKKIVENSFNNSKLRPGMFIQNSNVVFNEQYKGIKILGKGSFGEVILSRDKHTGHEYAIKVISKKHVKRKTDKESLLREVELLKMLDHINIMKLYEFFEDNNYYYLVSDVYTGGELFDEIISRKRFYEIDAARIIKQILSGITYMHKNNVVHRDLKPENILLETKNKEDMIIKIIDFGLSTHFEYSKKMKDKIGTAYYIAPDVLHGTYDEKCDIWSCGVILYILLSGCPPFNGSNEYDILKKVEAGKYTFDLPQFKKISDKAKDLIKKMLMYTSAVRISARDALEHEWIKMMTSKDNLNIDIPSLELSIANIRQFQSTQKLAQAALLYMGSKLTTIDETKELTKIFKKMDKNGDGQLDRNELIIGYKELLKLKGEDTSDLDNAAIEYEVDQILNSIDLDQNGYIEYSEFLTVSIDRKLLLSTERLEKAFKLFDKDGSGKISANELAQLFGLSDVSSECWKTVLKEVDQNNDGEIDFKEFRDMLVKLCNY
Sequence of Calcium-dependent protein kinase 1 (Plasmodium falciparum (isolate 3D7)) (P62344 whole entry, looked up): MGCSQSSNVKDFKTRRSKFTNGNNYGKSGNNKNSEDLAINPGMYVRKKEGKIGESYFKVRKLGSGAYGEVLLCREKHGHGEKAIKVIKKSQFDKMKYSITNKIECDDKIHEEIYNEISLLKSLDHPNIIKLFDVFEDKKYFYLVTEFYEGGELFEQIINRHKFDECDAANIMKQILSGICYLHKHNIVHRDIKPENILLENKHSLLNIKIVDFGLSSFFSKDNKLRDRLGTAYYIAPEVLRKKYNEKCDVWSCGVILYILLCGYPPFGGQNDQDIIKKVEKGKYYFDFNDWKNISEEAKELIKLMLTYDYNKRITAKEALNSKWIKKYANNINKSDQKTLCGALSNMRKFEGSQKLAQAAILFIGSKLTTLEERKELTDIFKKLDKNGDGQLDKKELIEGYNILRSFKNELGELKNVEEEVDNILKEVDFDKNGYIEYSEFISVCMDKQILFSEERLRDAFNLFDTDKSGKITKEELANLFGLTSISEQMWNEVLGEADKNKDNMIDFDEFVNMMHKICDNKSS
Sequence of Plasmodium falciparum protein kinase 6 (PK6, PF3D7_1337100) (Q8IDW1 1-305): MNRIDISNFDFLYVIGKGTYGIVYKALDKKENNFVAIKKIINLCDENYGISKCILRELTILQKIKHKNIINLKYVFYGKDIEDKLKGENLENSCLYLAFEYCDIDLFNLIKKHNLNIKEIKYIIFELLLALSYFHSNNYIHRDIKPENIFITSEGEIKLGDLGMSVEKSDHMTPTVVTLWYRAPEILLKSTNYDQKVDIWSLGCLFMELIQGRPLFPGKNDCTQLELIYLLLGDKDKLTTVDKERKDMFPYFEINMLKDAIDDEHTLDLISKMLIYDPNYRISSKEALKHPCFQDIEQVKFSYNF
Sequence of Protein kinase 7 (PK7), Plasmodium falciparum 3D7 (PF3D7_0213400) (Q7YTF7 1-343): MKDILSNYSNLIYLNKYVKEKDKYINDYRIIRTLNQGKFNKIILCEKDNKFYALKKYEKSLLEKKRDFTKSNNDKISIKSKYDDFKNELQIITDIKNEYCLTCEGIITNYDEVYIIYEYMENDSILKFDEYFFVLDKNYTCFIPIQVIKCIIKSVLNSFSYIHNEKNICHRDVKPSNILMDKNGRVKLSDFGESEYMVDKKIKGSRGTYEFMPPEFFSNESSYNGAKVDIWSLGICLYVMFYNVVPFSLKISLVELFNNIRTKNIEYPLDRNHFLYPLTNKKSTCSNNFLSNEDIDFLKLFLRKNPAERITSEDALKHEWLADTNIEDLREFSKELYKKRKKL

One may read the inhibition as the drop in the measured response relative to a control, in per cent. As for `Cc1ccc(CN2CCCN(Cc3cccc(NC(=O)c4ccc(-c5ccccc5)cc4)c3)CC2)cc1C`, the growth inhibition in assay [1] is 19%; in assay [4] it was 84% (active). The results for the inhibition in assay [2] and in assay [3] were 43% and -4%, respectively. Besides, the outcome in assay [5], in assay [6], in assay [7] and in assay [8] was inactive.

For `CCCCNc1c(CC)c(C)c(C#N)c2nc3ccccc3n12`, the growth inhibition in assay [1] and in assay [4] was 100% (active) throughout. The results for the inhibition in assay [2] and in assay [3] were 3% and -5%, respectively. The result in assay [5], in assay [6], in assay [7] and in assay [8] was inactive.

As to `CC(C)c1ccc(C(NC(=O)C2CCCCC2)c2ccc3cccnc3c2O)cc1` (stereo not given), the growth inhibition is 70% (active) in assay [1] and 89% (active) in assay [4]. Further, the values for the inhibition in assay [2] and in assay [3] were 46% and -8%, respectively. In addition, the result in assay [5], in assay [6], in assay [7] and in assay [8] was inactive.

For `CCc1cn2c3c(cc(C(=O)N[C@@H](Cc4ccccc4)[C@H](O)CNCc4ccccc4C)cc13)N(C)S(=O)(=O)CC2`, the growth inhibition in assay [1] and in assay [4] was 98% (active) each time. For the same compound, the figures for the inhibition in assay [2] and in assay [3] were 3% and 5%, respectively. Further, the outcome in assay [5], in assay [6], in assay [7] and in assay [8] was inactive.

On to `O=C(Nc1cccc(Cl)c1)c1cnc(N2CCN(c3ccncc3)CC2)c(Cl)c1`, for which the growth inhibition was 97% (active) in assay [1] and 101% (active) in assay [4]. For the same compound, the inhibition in assay [2] was 54% (active); in assay [3], 4%. For the same compound, the outcome in assay [5], in assay [6], in assay [7] and in assay [8] was inactive.

Take `O=C(N[C@H]1CCN(Cc2ccc(OCCN3CCNCC3)c(Cl)c2)C1)c1ccc(Cl)c(Cl)c1`: the growth inhibition in assay [1] was 5%; in assay [4] it was 101% (active). Also, the figures for the inhibition in assay [2] and in assay [3] were 50% (active) and -1%, respectively. The result in assay [5], in assay [6], in assay [7] and in assay [8] was inactive.

Consider `O=C(Nc1cccc(CN2CCCN(Cc3ccc(O)cc3)CC2)c1)c1ccc2ccccc2c1`, for which the growth inhibition in assay [1] was 78% (active); in assay [4], 101% (active). Also, the values for the inhibition in assay [2] and in assay [3] were 20% and 1%, respectively. Moreover, the outcome in assay [5], in assay [6], in assay [7] and in assay [8] was inactive.

`CS(=O)(=O)Nc1cccc(-c2cnc3[nH]cc(-c4ccc(C(=O)O)c(F)c4)c3c2)c1`: the growth inhibition in assay [1] is 76% (active); in assay [4], 99% (active). For the same compound, the inhibition in assay [2] is 27%; in assay [3] it was 5%. The outcome in assay [5], in assay [6], in assay [7] and in assay [8] was inactive.

Take `O=C(c1ccccc1[N+](=O)[O-])N(Cc1ccccc1)c1ccccn1`: the growth inhibition was -2% in assay [1] and 91% (active) in assay [4]. For the same compound, the inhibition in assay [2] was 0%; in assay [3] it was -1%. Moreover, the result in assay [5], in assay [6], in assay [7] and in assay [8] was inactive.

For the compound `Cc1cccc2[nH]c(-c3ccc(-c4cccc(NC(=O)C(=O)c5cccn5C)c4)cc3)nc12`, the results for the growth inhibition in assay [1] and in assay [4] were 17% and 98% (active), respectively. Further, the inhibition in assay [2] is 30%; in assay [3] it was 3%. Also, the result in assay [5], in assay [6], in assay [7] and in assay [8] was inactive.

For `NC(=O)c1c(Cl)nc2ccccc2c1Cl`, the figures for the growth inhibition in assay [1] and in assay [4] were -2% and 91% (active), respectively. The inhibition in assay [2] is 2%; in assay [3], -2%. The result in assay [5], in assay [6], in assay [7] and in assay [8] was inactive.

For the compound `Cc1nc(NCc2ccccc2)cc(NCC(O)c2ccc(O)cc2)n1` (stereo not given), the growth inhibition in assay [1] was 10%; in assay [4], 85% (active). The results for the inhibition in assay [2] and in assay [3] were 5% and -2%, respectively. The outcome in assay [5], in assay [6], in assay [7] and in assay [8] was inactive.

With `CCOC(=O)c1c(NC(=O)c2ccccc2)sc2c(O)c(CNC3CCCCC3)ccc12`, the growth inhibition was 98% (active) in assay [1] and 99% (active) in assay [4]. The inhibition was 6% in assay [2] and 1% in assay [3]. Besides, the result in assay [5], in assay [6], in assay [7] and in assay [8] was inactive.

Regarding `C=CCc1ccc(C[C@H](NC(=O)OC(C)(C)C)C(=O)OC)cc1`, the growth inhibition in assay [1] and in assay [4] was 98% (active) throughout. Further, the inhibition was 77% (active) in assay [2] and 4% in assay [3]. Also, the result in assay [5], in assay [6], in assay [7] and in assay [8] was inactive.

For the compound `COc1ccc(-c2nc3c(NCc4ccccc4)nccc3[nH]2)c(OC)c1`, the results for the growth inhibition in assay [1] and in assay [4] were 21% and 99% (active), respectively. For the same compound, the inhibition in assay [2] was 16%; in assay [3] it was 4%. Also, the result in assay [5], in assay [6], in assay [7] and in assay [8] was inactive.

In the case of `O=C(NCCc1ccccc1)N(Cc1ccccc1-c1cccc(CNCc2ccc3c(c2)OCO3)c1)C1CCN(Cc2ccccc2)CC1`, the growth inhibition in assay [1] was 77% (active); in assay [4] it was 93% (active). The inhibition in assay [2] was 29%; in assay [3] it was 5%. Moreover, the outcome in assay [5], in assay [6], in assay [7] and in assay [8] was inactive.

For the compound `CCCC(C)NC[C@@H](O)[C@H](Cc1ccccc1)NC(=O)c1cc(NCC)cc(N2CCCCS2(=O)=O)c1` (stereo not given in full), the growth inhibition in assay [1] is 98% (active); in assay [4], 101% (active). In addition, the inhibition in assay [2] was -4%; in assay [3], -2%. The outcome in assay [5], in assay [6], in assay [7] and in assay [8] was inactive.

Take `CC(C)C[C@H](NC(=O)[C@H](Cc1ccccc1)N(C[C@H](Cc1ccccc1)NC(=O)OC(C)(C)C)C(=O)C(F)(F)F)C(=O)NC1CCN(Cc2ccccc2)CC1`: the figures for the growth inhibition in assay [1] and in assay [4] were 82% (active) and 92% (active), respectively. Besides, the results for the inhibition in assay [2] and in assay [3] were 13% and -5%, respectively. For the same compound, the result in assay [5], in assay [6], in assay [7] and in assay [8] was inactive.

On to `CCOC(=O)c1ccc(NC(=O)N(Cc2ccc(-c3ccc(CN4CCNCC4)cc3)cc2)Cc2cccnc2)cc1`, for which the growth inhibition is 34% in assay [1] and 94% (active) in assay [4]. For the same compound, the inhibition is 13% in assay [2] and 2% in assay [3]. The outcome in assay [5], in assay [6], in assay [7] and in assay [8] was inactive.

With `Clc1cc(Nc2ncnc3cc(C#C[C@H]4CCCN4)sc23)cc2[nH]c(Cc3ccccc3)nc12`, the growth inhibition is 57% (active) in assay [1] and 91% (active) in assay [4]. The results for the inhibition in assay [2] and in assay [3] were 29% and 1%, respectively. The outcome in assay [5], in assay [6], in assay [7] and in assay [8] was inactive.
